# Compounds without any hit were thinned out: in the full panel of roughly 83,000, 20% have a hit.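 Step 1: grow cells in 96-well plates. Step 2: add test compound at a single concentration. Step 3: incubate 48 h. Step 4: record percent growth.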 A number with no mark means an inactive call. Active and inactive are the calls of the source. How the source made its calls: active means growth percent below 10; inactive means the rest.
# Tested on: HL-60(TB) leukemia
# Experiment: NCI-60 one-dose screen, 48 h (100 = growth as untreated, 0 = no growth, -100 = all killed)
# Conditions: 10 µM unless noted
row,SMILES,growth
1,CCOc1ccc(-n2nc(C(=O)Nc3cc(OC)c(OC)c(OC)c3)nc2-c2cc(OC)c(OC)c(OC)c2)cc1,98.2%
2,CC(C)(C)OC(=O)NC(CSCc1ccccc1)C(=O)ON1C(=O)CCC1=O (centres undefined),70.9%
3,CCOC(=O)c1cc2c(n1Cc1cc(OC)cc(OC)c1)-c1oncc1CCC2,5.41% (active)
4,Cn1ccnc1C(=O)/C=C/c1ccc(C(=O)Nc2ccc(Cl)cc2)cc1,-16.9% (active)
5,O=C(Nc1ccccc1Cl)OCCN1CCOCC1,108%
6,Cc1cc(C)cc(Nc2ccc([N+](=O)[O-])c(NCCN3CCOCC3)n2)c1,-13.9% (active)
7,Cn1cc(-c2ccc3cc(-c4ccc(CC(=O)Nc5cc(C(C)(C)C)on5)cc4)cnc3c2)cn1,-14.3% (active)
8,CC(=O)CC(=O)N(C)C,114%
9,COc1ccc(/C=C2/CN(CCC#N)C/C(=C\c3ccc(OC)cc3)C2=O)cc1,13.6%
10,Cc1cc(C)c(NC(=O)c2sc3nc4c(cc3c2N)C(=O)CCC4)c(C)c1,14.6%
11,N#CC1(C#N)C(c2cccs2)NC(c2cccs2)C1(C#N)C#N (centres undefined),99%
12,CCCCNc1ccc(Nc2ccccc2)cc1,16.5%
13,N#Cc1c(N2CCNCC2)nc2sc3cc(Cl)c(Cl)cc3n2c1=N,89%
14,COc1ccc(OC)c(Nc2nnc(-c3cc(OC)c(OC)c(OC)c3)o2)c1,95.5%
15,CC[N+](C)(C)N,103%
16,O=[N+]([O-])c1cccc(C(F)(F)F)c1,109%
17,COc1ccc2c(c1)[nH]c(=O)c1c3cc(C)c(C)cc3cn21,-14.8% (active)
18,Nc1nc(SCc2ccccc2)c2ncn(C3CCCC3)c2n1,75.2%
19,COC(=O)c1cc2oc(/C=N\NC(=O)c3cc4oc(C)c(C)c4[nH]3)cc2[nH]1,103%
20,Clc1ccc(-c2nc(-c3cccs3)cn3ccnc23)cc1,98.8%

row,SMILES,growth
1,CCOC1(OCC)OC(c2ccccc2)=C(C#N)C(/C=C\c2ccccc2)C1(OCC)OCC (centres undefined),80.1%
2,O=C(c1ccccc1)[C@@H](c1ccccc1)[C@]1(O)C(=O)Nc2ccccc21,107%
3,CN1C(=O)N2CN3CCCN(C3)CN3C(=S)NC1C23 (centres undefined),99.8%
4,CCN(CC)c1ccc(/C=N/NC(=O)Cc2ccc(Nc3ccnc(C(F)(F)F)c3)cc2)c(O)c1,0.765% (active)
5,Cc1csc(NC(=O)c2sc3nc(-c4cccs4)ccc3c2N)n1,105%
6,CCOC(=O)/C(=C(\C)N)C1CC(=O)NC1=O (centres undefined),99.9%
7,O=C1/C(=C\c2cccc3nccnc23)SC(=S)N1CCc1ccc(O)cc1,79.5%
8,N#Cc1c(NC(=O)c2cccs2)[n+]([O-])c2ccc(Cl)cc2[n+]1[O-],122%
9,Cc1cc(C(C)(C)C)cc(C)c1Br,108%
10,CCN(CC)CC(O)CNc1ccnc2cc(Cl)c(Cl)cc12 (centres undefined),92.2%
11,Cn1c(C(N)=O)cc2c1-c1nc(NC3CCCCC3)ncc1CCC2,105%
12,COc1ccccc1OCC(O)CO (centres undefined),74.1%
13,Cc1ncc(-c2ccnc(Nc3ccc(S(C)(=O)=O)cc3)n2)n1C(C)C,-43.2% (active)
14,Cc1cc(Nc2nc(SCc3ccc(C(=O)Nc4ccc(F)cc4N)cc3)nn3cccc23)n[nH]1,-26.4% (active)
15,CCCCCCCCCOc1c(OC)cc(C2CC(=O)Nc3c2c(C)nn3-c2nc3ccccc3[nH]2)cc1OC (centres undefined),9.26% (active)
16,COc1cc(/C=C2\CN(C)C/C(=C\c3cc(CN4CCCCC4)c(O)c(OC)c3)C2=O)cc(CN2CCCCC2)c1O,11%
17,CC1CCC(C(C)C)C(NN)C1 (centres undefined),70.2%
18,COc1cc2c(cc1O)[C@@]1(C)[C@H](c3ccccc3Br)OC(=O)N1CC2,73.3%
19,Cc1n[nH]c2ccc(Br)cc2c1=O,94.3%
